Measurements reported in PubChem BioAssay (NCI).
The panel holds about 83,000 compounds, 20% with a hit somewhere; the sample as a whole holds those more often.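 For each line, cells grew in 96-well plates with the test compound present at a single concentration for 48 hours.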 Calls of active or inactive are those of the source. How the source made its calls: active means growth percent below 10; inactive means the rest.

Each compound was assayed on A549/ATCC NSCLC (assay: NCI-60 one-dose screen, 48 h (100 = growth as untreated, 0 = no growth, -100 = all killed)). Details: 10 µM.
In the case of `Cc1cc(=O)oc2cc(OCCCCOc3ccc(/C=C/C(=O)Nc4ccccc4[N+](=O)[O-])cc3)ccc12`, the growth is reported as 106% (inactive).
With `COc1ccc(-c2nc(S(=O)(=O)c3ccc(C)cc3)c(S(C)(=O)=O)o2)cc1` the growth was 81.2% (inactive).
With `CN1CCN(Cc2ccc(C(=O)Nc3cccc(Nc4ccc5c(O)cccc5n4)c3)cc2C(F)(F)F)CC1` the growth was -14.2% (active).
`O=C1NC(=NC23CC4CC(CC(C4)C2)C3)N/C1=C\c1ccc2ncccc2n1` was tested, and the growth was 2.65% (active).
For `COc1csc(/C=N/NC(=O)c2[nH]c3ccc(Br)cc3c2-c2ccccc2)c1`, the growth was 13.7% (inactive).
For `O=C(Cn1nc(-c2ccccc2)ccc1=O)NNC(=S)NC1CCCCC1`, the growth was 114% (inactive).
With `NS(=O)(=O)c1ccc(NC(=O)CSc2ccc(-c3ccccc3)nn2)c(Br)c1` the growth was 70.4% (inactive).
In the case of `O=c1c2ccccc2nc(COc2ccccc2)n1/N=C/c1ccc(F)cc1`, the growth is reported as 86.2% (inactive).
For `O=C(Nc1ccc(Cl)c([N+](=O)[O-])c1)Nc1ccc(Cl)c([N+](=O)[O-])c1`, the growth was 26.1% (inactive).
In the case of `O=C(Nc1ccc(OCc2ccccc2)cc1)Nc1ccc(Cl)c(C(F)(F)F)c1`, the growth is reported as 5.97% (active).
With `COc1ccc2nc(Cl)c(-c3cc(-c4ccccc4)nc(N)n3)cc2c1` the growth was 72.7% (inactive).
With `CN1CCN(c2ccc(Nc3nc(NCCCNC(=O)c4ccccc4)c4sccc4n3)cc2)CC1` the growth was 72.5% (inactive).
In the case of `O=C1Nc2ccc(F)cc2/C1=C/c1cccc(OCc2ccccc2)c1`, the growth is reported as 41.8% (inactive).
`Cc1noc2c(Cc3ccc([N+](=O)[O-])cc3)nn(CC(=O)N/N=C/c3ccc(Cl)cc3)c(=O)c12` was tested, and the growth was 40.1% (inactive).
